From publication PMC11006913
Positions count from the first letter of the chain named.

Assays:
Test in all cases: PBM; 200 nM protein, PBS
Details in all cases: dsDNA, one strand shown
PAX4 [1] = target: T1, PAX4 (Homo sapiens, UniProt O43316 9-242, R200K)
T1 sequence: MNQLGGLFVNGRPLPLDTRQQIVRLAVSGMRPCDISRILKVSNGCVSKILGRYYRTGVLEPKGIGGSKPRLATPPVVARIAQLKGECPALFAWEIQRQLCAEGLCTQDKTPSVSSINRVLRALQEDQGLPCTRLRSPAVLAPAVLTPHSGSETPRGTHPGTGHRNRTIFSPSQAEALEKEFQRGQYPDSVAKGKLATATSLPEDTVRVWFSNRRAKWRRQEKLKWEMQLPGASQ

PAX4 [2] = target: T2, PAX4 (Homo sapiens, UniProt O43316 9-242)
T2 sequence: T1 sequence with K192R

PAX4 [3] = target: T3, PAX4 (Homo sapiens, UniProt O43316 9-242, R200Q)
T3 sequence: T1 sequence with K192Q

PAX4 [4] = target: T4, PAX4 (Homo sapiens, UniProt O43316 9-242, F177V)
T4 sequence: T1 sequence with F169V, K192R

PAX4 [5] = target: T5, PAX4 (Homo sapiens, UniProt O43316 9-242, F177Y)
T5 sequence: T1 sequence with F169Y, K192R

PROP1 [6] = target: PROP1 (Homo sapiens, UniProt O75360 56-141)
PROP1 [7] = target: PROP1 (Homo sapiens, UniProt O75360 56-141, R99H)
PROP1 [8] = target: PROP1 (Homo sapiens, UniProt O75360 56-141, F88S)
PAX4 [9] = target: T6, PAX4 (Homo sapiens, UniProt O43316 9-242, R227W)
T6 sequence: T1 sequence with K192R, R219W

VAX1 [10] = target: VAX1 (Homo sapiens, UniProt Q5SQQ9 86-172)
VAX1 [11] = target: VAX1 (Homo sapiens, UniProt Q5SQQ9 86-172, T142I)
VAX1 [12] = target: VAX1 (Homo sapiens, UniProt Q5SQQ9 86-172, K157R)
VAX1 (Homo sapiens, UniProt Q5SQQ9 86-172, K157R), sequence (Q5SQQ9 86-172 K157R): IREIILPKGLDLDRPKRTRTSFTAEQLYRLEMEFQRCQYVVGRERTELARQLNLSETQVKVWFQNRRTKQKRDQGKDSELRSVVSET

PROP1 (Homo sapiens, UniProt O75360 56-141), sequence (O75360 56-141): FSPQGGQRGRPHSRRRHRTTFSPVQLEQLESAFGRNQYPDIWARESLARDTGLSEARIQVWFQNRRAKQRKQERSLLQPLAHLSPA
PROP1 (Homo sapiens, UniProt O75360 56-141, F88S), sequence (O75360 56-141 F88S): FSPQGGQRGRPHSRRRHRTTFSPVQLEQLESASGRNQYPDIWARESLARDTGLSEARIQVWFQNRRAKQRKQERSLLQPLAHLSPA
PROP1 (Homo sapiens, UniProt O75360 56-141, R99H), sequence (O75360 56-141 R99H): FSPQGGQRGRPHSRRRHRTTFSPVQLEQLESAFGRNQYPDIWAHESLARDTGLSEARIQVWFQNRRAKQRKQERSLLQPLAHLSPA
VAX1 (Homo sapiens, UniProt Q5SQQ9 86-172), sequence (Q5SQQ9 86-172): as the sequence (Q5SQQ9 86-172 K157R) above, with R72K counted along it
VAX1 (Homo sapiens, UniProt Q5SQQ9 86-172, T142I), sequence (Q5SQQ9 86-172 T142I): as the sequence (Q5SQQ9 86-172 K157R) above, with T57I, R72K counted along it

Row | Sequence | binding signal (PAX4 [1]) | binding signal (PAX4 [2]) | binding signal (PAX4 [3]) | binding signal (PAX4 [4]) | binding signal (PAX4 [5]) | binding signal (PROP1 [6]) | binding signal (PROP1 [7]) | binding signal (PROP1 [8]) | binding signal (PAX4 [9]) | binding signal (VAX1 [10]) | binding signal (VAX1 [11]) | binding signal (VAX1 [12])
1 | CCGTCCGA | 9.27 upbm affinity estimate (log intensity, higher = more binding, comparable within an allelic series) | 9.39 upbm affinity estimate (log intensity, higher = more binding, comparable within an allelic series) | 9.28 upbm affinity estimate (log intensity, higher = more binding, comparable within an allelic series) | 9.26 upbm affinity estimate (log intensity, higher = more binding, comparable within an allelic series) | 9.27 upbm affinity estimate (log intensity, higher = more binding, comparable within an allelic series) | 6.64 upbm affinity estimate (log intensity, higher = more binding, comparable within an allelic series) | 6.59 upbm affinity estimate (log intensity, higher = more binding, comparable within an allelic series) | 6.67 upbm affinity estimate (log intensity, higher = more binding, comparable within an allelic series) | 9.25 upbm affinity estimate (log intensity, higher = more binding, comparable within an allelic series) | – | – | –
2 | CGGGCCAC | 9.16 upbm affinity estimate (log intensity, higher = more binding, comparable within an allelic series) | 9.26 upbm affinity estimate (log intensity, higher = more binding, comparable within an allelic series) | 9.31 upbm affinity estimate (log intensity, higher = more binding, comparable within an allelic series) | 9.28 upbm affinity estimate (log intensity, higher = more binding, comparable within an allelic series) | 9.41 upbm affinity estimate (log intensity, higher = more binding, comparable within an allelic series) | – | – | – | 9.3 upbm affinity estimate (log intensity, higher = more binding, comparable within an allelic series) | – | – | –
3 | AGGTTGCC | 9.39 upbm affinity estimate (log intensity, higher = more binding, comparable within an allelic series) | 9.33 upbm affinity estimate (log intensity, higher = more binding, comparable within an allelic series) | 9.49 upbm affinity estimate (log intensity, higher = more binding, comparable within an allelic series) | 9.35 upbm affinity estimate (log intensity, higher = more binding, comparable within an allelic series) | 9.33 upbm affinity estimate (log intensity, higher = more binding, comparable within an allelic series) | – | – | – | 9.35 upbm affinity estimate (log intensity, higher = more binding, comparable within an allelic series) | – | – | –
4 | AAGCGCTT | 9.65 upbm affinity estimate (log intensity, higher = more binding, comparable within an allelic series) | 9.81 upbm affinity estimate (log intensity, higher = more binding, comparable within an allelic series) | 9.56 upbm affinity estimate (log intensity, higher = more binding, comparable within an allelic series) | 9.61 upbm affinity estimate (log intensity, higher = more binding, comparable within an allelic series) | 9.5 upbm affinity estimate (log intensity, higher = more binding, comparable within an allelic series) | – | – | – | 9.68 upbm affinity estimate (log intensity, higher = more binding, comparable within an allelic series) | – | – | –
5 | CTAATCAG | 11.2 upbm affinity estimate (log intensity, higher = more binding, comparable within an allelic series) | 11.6 upbm affinity estimate (log intensity, higher = more binding, comparable within an allelic series) | 11.3 upbm affinity estimate (log intensity, higher = more binding, comparable within an allelic series) | 10.1 upbm affinity estimate (log intensity, higher = more binding, comparable within an allelic series) | 10.5 upbm affinity estimate (log intensity, higher = more binding, comparable within an allelic series) | – | – | – | 10.3 upbm affinity estimate (log intensity, higher = more binding, comparable within an allelic series) | – | – | –
6 | CGAATTAG | 11.9 upbm affinity estimate (log intensity, higher = more binding, comparable within an allelic series) | 12.5 upbm affinity estimate (log intensity, higher = more binding, comparable within an allelic series) | 12 upbm affinity estimate (log intensity, higher = more binding, comparable within an allelic series) | 10.3 upbm affinity estimate (log intensity, higher = more binding, comparable within an allelic series) | 11.1 upbm affinity estimate (log intensity, higher = more binding, comparable within an allelic series) | – | – | – | 10.9 upbm affinity estimate (log intensity, higher = more binding, comparable within an allelic series) | – | – | –
7 | TGGGCCCA | 9.53 upbm affinity estimate (log intensity, higher = more binding, comparable within an allelic series) | 9.41 upbm affinity estimate (log intensity, higher = more binding, comparable within an allelic series) | 9.57 upbm affinity estimate (log intensity, higher = more binding, comparable within an allelic series) | 9.2 upbm affinity estimate (log intensity, higher = more binding, comparable within an allelic series) | 9.37 upbm affinity estimate (log intensity, higher = more binding, comparable within an allelic series) | – | – | – | 9.35 upbm affinity estimate (log intensity, higher = more binding, comparable within an allelic series) | – | – | –
8 | GGCGCGAC | 9.13 upbm affinity estimate (log intensity, higher = more binding, comparable within an allelic series) | 9.13 upbm affinity estimate (log intensity, higher = more binding, comparable within an allelic series) | 9.1 upbm affinity estimate (log intensity, higher = more binding, comparable within an allelic series) | 9.14 upbm affinity estimate (log intensity, higher = more binding, comparable within an allelic series) | 9.06 upbm affinity estimate (log intensity, higher = more binding, comparable within an allelic series) | – | – | – | 9.21 upbm affinity estimate (log intensity, higher = more binding, comparable within an allelic series) | – | – | –
9 | AAATTAGG | 11.4 upbm affinity estimate (log intensity, higher = more binding, comparable within an allelic series) | 11.9 upbm affinity estimate (log intensity, higher = more binding, comparable within an allelic series) | 11.5 upbm affinity estimate (log intensity, higher = more binding, comparable within an allelic series) | 10.2 upbm affinity estimate (log intensity, higher = more binding, comparable within an allelic series) | 10.5 upbm affinity estimate (log intensity, higher = more binding, comparable within an allelic series) | – | – | – | 10.6 upbm affinity estimate (log intensity, higher = more binding, comparable within an allelic series) | – | – | –
10 | CTTCGTTC | 9.33 upbm affinity estimate (log intensity, higher = more binding, comparable within an allelic series) | 9.37 upbm affinity estimate (log intensity, higher = more binding, comparable within an allelic series) | 9.51 upbm affinity estimate (log intensity, higher = more binding, comparable within an allelic series) | 9.56 upbm affinity estimate (log intensity, higher = more binding, comparable within an allelic series) | 9.5 upbm affinity estimate (log intensity, higher = more binding, comparable within an allelic series) | – | – | – | 9.58 upbm affinity estimate (log intensity, higher = more binding, comparable within an allelic series) | – | – | –
11 | ACGAATTA | 11.6 upbm affinity estimate (log intensity, higher = more binding, comparable within an allelic series) | 12.1 upbm affinity estimate (log intensity, higher = more binding, comparable within an allelic series) | 11.7 upbm affinity estimate (log intensity, higher = more binding, comparable within an allelic series) | 10.3 upbm affinity estimate (log intensity, higher = more binding, comparable within an allelic series) | 11 upbm affinity estimate (log intensity, higher = more binding, comparable within an allelic series) | – | – | – | 10.8 upbm affinity estimate (log intensity, higher = more binding, comparable within an allelic series) | – | – | –
12 | ATTAGCTA | 11.4 upbm affinity estimate (log intensity, higher = more binding, comparable within an allelic series) | 11.7 upbm affinity estimate (log intensity, higher = more binding, comparable within an allelic series) | 11.4 upbm affinity estimate (log intensity, higher = more binding, comparable within an allelic series) | 10.2 upbm affinity estimate (log intensity, higher = more binding, comparable within an allelic series) | 10.6 upbm affinity estimate (log intensity, higher = more binding, comparable within an allelic series) | – | – | – | 10.6 upbm affinity estimate (log intensity, higher = more binding, comparable within an allelic series) | – | – | –
13 | AAGGGGGC | 9.31 upbm affinity estimate (log intensity, higher = more binding, comparable within an allelic series) | 9.38 upbm affinity estimate (log intensity, higher = more binding, comparable within an allelic series) | 9.38 upbm affinity estimate (log intensity, higher = more binding, comparable within an allelic series) | 9.25 upbm affinity estimate (log intensity, higher = more binding, comparable within an allelic series) | 9.22 upbm affinity estimate (log intensity, higher = more binding, comparable within an allelic series) | 6.71 upbm affinity estimate (log intensity, higher = more binding, comparable within an allelic series) | 6.71 upbm affinity estimate (log intensity, higher = more binding, comparable within an allelic series) | 6.36 upbm affinity estimate (log intensity, higher = more binding, comparable within an allelic series) | 9.29 upbm affinity estimate (log intensity, higher = more binding, comparable within an allelic series) | – | – | –
14 | CGTTGGCC | 9.3 upbm affinity estimate (log intensity, higher = more binding, comparable within an allelic series) | 9.3 upbm affinity estimate (log intensity, higher = more binding, comparable within an allelic series) | 9.53 upbm affinity estimate (log intensity, higher = more binding, comparable within an allelic series) | 9.43 upbm affinity estimate (log intensity, higher = more binding, comparable within an allelic series) | 9.4 upbm affinity estimate (log intensity, higher = more binding, comparable within an allelic series) | – | – | – | 9.45 upbm affinity estimate (log intensity, higher = more binding, comparable within an allelic series) | – | – | –
15 | ATTAGGGA | 11.1 upbm affinity estimate (log intensity, higher = more binding, comparable within an allelic series) | 11.5 upbm affinity estimate (log intensity, higher = more binding, comparable within an allelic series) | 11.2 upbm affinity estimate (log intensity, higher = more binding, comparable within an allelic series) | 10.1 upbm affinity estimate (log intensity, higher = more binding, comparable within an allelic series) | 10.3 upbm affinity estimate (log intensity, higher = more binding, comparable within an allelic series) | – | – | – | 10.4 upbm affinity estimate (log intensity, higher = more binding, comparable within an allelic series) | – | – | –
16 | GCCGGGAC | 9.33 upbm affinity estimate (log intensity, higher = more binding, comparable within an allelic series) | 9.39 upbm affinity estimate (log intensity, higher = more binding, comparable within an allelic series) | 9.37 upbm affinity estimate (log intensity, higher = more binding, comparable within an allelic series) | 9.2 upbm affinity estimate (log intensity, higher = more binding, comparable within an allelic series) | 9.2 upbm affinity estimate (log intensity, higher = more binding, comparable within an allelic series) | 7.02 upbm affinity estimate (log intensity, higher = more binding, comparable within an allelic series) | 6.96 upbm affinity estimate (log intensity, higher = more binding, comparable within an allelic series) | 6.46 upbm affinity estimate (log intensity, higher = more binding, comparable within an allelic series) | 9.24 upbm affinity estimate (log intensity, higher = more binding, comparable within an allelic series) | – | – | –
17 | ATGAATTA | 11.7 upbm affinity estimate (log intensity, higher = more binding, comparable within an allelic series) | 12.2 upbm affinity estimate (log intensity, higher = more binding, comparable within an allelic series) | 11.8 upbm affinity estimate (log intensity, higher = more binding, comparable within an allelic series) | 10.7 upbm affinity estimate (log intensity, higher = more binding, comparable within an allelic series) | 11.2 upbm affinity estimate (log intensity, higher = more binding, comparable within an allelic series) | – | – | – | 11 upbm affinity estimate (log intensity, higher = more binding, comparable within an allelic series) | – | – | –
18 | CAGGCAGG | 9.45 upbm affinity estimate (log intensity, higher = more binding, comparable within an allelic series) | 8.98 upbm affinity estimate (log intensity, higher = more binding, comparable within an allelic series) | 9.63 upbm affinity estimate (log intensity, higher = more binding, comparable within an allelic series) | 9.47 upbm affinity estimate (log intensity, higher = more binding, comparable within an allelic series) | 9.56 upbm affinity estimate (log intensity, higher = more binding, comparable within an allelic series) | – | – | – | 9.49 upbm affinity estimate (log intensity, higher = more binding, comparable within an allelic series) | 7.2 upbm affinity estimate (log intensity, higher = more binding, comparable within an allelic series) | 7.22 upbm affinity estimate (log intensity, higher = more binding, comparable within an allelic series) | 7 upbm affinity estimate (log intensity, higher = more binding, comparable within an allelic series)
19 | CAGCCGGG | 9.16 upbm affinity estimate (log intensity, higher = more binding, comparable within an allelic series) | 9.21 upbm affinity estimate (log intensity, higher = more binding, comparable within an allelic series) | 9.22 upbm affinity estimate (log intensity, higher = more binding, comparable within an allelic series) | 9.02 upbm affinity estimate (log intensity, higher = more binding, comparable within an allelic series) | 9.05 upbm affinity estimate (log intensity, higher = more binding, comparable within an allelic series) | – | – | – | 9.17 upbm affinity estimate (log intensity, higher = more binding, comparable within an allelic series) | – | – | –
20 | CCGGGCCC | 9.07 upbm affinity estimate (log intensity, higher = more binding, comparable within an allelic series) | 9.07 upbm affinity estimate (log intensity, higher = more binding, comparable within an allelic series) | 9.07 upbm affinity estimate (log intensity, higher = more binding, comparable within an allelic series) | 9.05 upbm affinity estimate (log intensity, higher = more binding, comparable within an allelic series) | 9 upbm affinity estimate (log intensity, higher = more binding, comparable within an allelic series) | 6.54 upbm affinity estimate (log intensity, higher = more binding, comparable within an allelic series) | 6.73 upbm affinity estimate (log intensity, higher = more binding, comparable within an allelic series) | 6.36 upbm affinity estimate (log intensity, higher = more binding, comparable within an allelic series) | 9.12 upbm affinity estimate (log intensity, higher = more binding, comparable within an allelic series) | – | – | –
